Screens as filed in PubChem.
Eya2 inh: qHTS Assay for Inhibitors of the Phosphatase Activity of Eya2 | AID 488837, 2010 | recombinant Eya2, OMFP fluorescence dephosphorylation (OMFP is methylfluorescein phosphate) | Protein phosphatase EYA2 (Homo sapiens), O00167 | Potency, µM (top dose mostly 76.9 µM), usual class: inhibitors | 0.006% of 330,000 active
Target sequence (O00167 whole entry, looked up): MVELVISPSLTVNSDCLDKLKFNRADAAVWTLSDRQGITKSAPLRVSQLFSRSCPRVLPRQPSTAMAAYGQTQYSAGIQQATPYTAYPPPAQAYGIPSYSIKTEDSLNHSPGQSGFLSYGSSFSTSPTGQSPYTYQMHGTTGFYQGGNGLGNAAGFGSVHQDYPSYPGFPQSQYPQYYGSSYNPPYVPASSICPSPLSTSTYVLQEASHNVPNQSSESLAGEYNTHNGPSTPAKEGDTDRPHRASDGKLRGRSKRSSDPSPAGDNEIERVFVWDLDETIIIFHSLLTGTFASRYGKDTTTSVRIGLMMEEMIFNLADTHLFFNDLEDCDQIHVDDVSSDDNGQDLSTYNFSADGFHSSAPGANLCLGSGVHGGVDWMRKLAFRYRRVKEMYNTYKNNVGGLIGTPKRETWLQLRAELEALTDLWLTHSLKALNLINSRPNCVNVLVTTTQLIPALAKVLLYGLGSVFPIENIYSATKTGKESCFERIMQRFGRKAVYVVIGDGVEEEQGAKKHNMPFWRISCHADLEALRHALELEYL
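Eya2 (0.2 uM) preincubated 10 min at ambient with compound, then OMFP substrate added at 50 uM; 10 min reaction in 50 mM HEPES pH 7.5, 50 mM NaCl, 5 uM MgCl2, 0.05% BSA, 1 mM DTT. Fluorescence read at Ex 485/Em 525 nm.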
CtBP-E1A blk: qHTS Assay for Inhibitors of the CtBP/E1A Interaction; CtBP / adenovirus E1A interaction (AlphaScreen); 0.49% of 340,000 active; AlphaScreen GST-E1A/His-CtBP binding, 1536-well; active compounds read low; AID 651724, 2012; activity change, % (no concentration beside the values); in the data active = activity change below about -65%; inconclusive = mostly about -30% to -63%
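Protein mix (5X: 125 nM each GST-E1A, His-CtBP) was incubated with pinned compound 2 h at 37 deg C in dark, in 50 mM Tris pH 8.0 buffer with 300 mM NaCl. Glutathione donor and nickel acceptor beads followed; AlphaScreen signal read after 1 h.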
Apoferritin bind: qHTS Assay for Identification of Novel General Anesthetics; apoferritin/1-aminoanthracene competitive binding, fluorescence; 0.074% of 350,000 active; Ferritin light chain (Equus caballus), P02791; AID 485281, 2010; Potency, µM (series often up to 77.5 µM), usual class: inhibitors; also: nearly all actives have a fitted effect of over 20% in size
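Probe: 1-aminoanthracene (50% saturated, PBS). Protein: horse-spleen apoferritin, 10 uM. Incubation: 10 min, room temperature. Detection: 380 nm excitation, 535 nm emission. Analysis: normalized response, four-parameter Hill.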
GALK inh: qHTS Assay for Inhibitors of Human Galactokinase (GALK). Potency, µM (series often up to 57.5 µM), hits mostly inhibitors. 0.007% of 270,000 active. Purified GALK, Kinase-Glo residual ATP luminescence
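Human GALK (5 nM) with 35 uM ATP and 100 uM galactose in 20 mM HEPES pH 8.0, 5 mM MgCl2, 60 mM NaCl, 1 mM DTT, 0.01% BSA. After 1 h at room temperature, leftover ATP was read by Kinase-Glo Plus luminescence.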
Six1-Eya2 blk: qHTS Assay for Inhibitors of the Six1/Eya2 Interaction. Homeobox protein SIX1 (Homo sapiens) + Protein phosphatase EYA2 (Homo sapiens), …. AlphaScreen GST-Six1/His-Eya2 binding, biochemical; active compounds read low. activity change, % (test concentration not listed). 0.56% of 360,000 active. AID 651725, 2012; in the data active = activity change below about -65%; inconclusive = mostly about -30% to -63%
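AlphaScreen luminescence read after one hour at 37 °C in darkness. Pin-transferred compounds met GST-Six1 and His-Eya2 protein (5X stock 250 nM/500 nM) plus glutathione donor and Ni-chelate acceptor beads (5X, 50 ug/mL).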
JMJD2E inh: qHTS Assay for Inhibitors of Human Jumonji Domain Containing 2E (JMJD2E); Lysine-specific demethylase 4E (Homo sapiens), B2RXH2; JMJD2E catalytic domain, FDH-coupled NADH fluorescence (FDH is formaldehyde dehydrogenase); Potency, µM (doses to about 57.1 µM), actives largely listed as inhibitors; 1.6% of 230,000 active; AID 2147, 2009; active = well fitted inhibition curve with a large enough effect, not every such curve was filed as active; inconclusive = small, poorly fitted or top-dose-only effect, or another doubt; inactive = no such curve, though single readings can be large or run the other way; also: nearly all actives have a fitted effect of over 50% in size
Each line names hits and unclear results; the compound was inactive in the other large screens. This excerpt belongs to a sample that is enriched for hits. Unless noted, calls follow the shape of the dose curve; as a rule, active = well fitted curve in the direction sought with a large enough effect; inconclusive = small, poorly fitted or top-dose-only effect, or another doubt; inactive = no such curve, though single readings can be large; an effect the other way counts as inactive or inconclusive.

COc1ccccc1NS(=O)(=O)c1cccc(C(=O)N/N=C/c2ccc(OCC(=O)O)cc2)c1	none
C/C(=N\NC(=O)c1cccc(Br)c1)c1ccccn1	Six1-Eya2 blk -90.0 (no result: JMJD2E inh)
CC(=O)OCCn1c2nc(=O)[nH]c(=O)c-2nc2cc(C)c(C)cc21	Eya2 inh inconclusive, JMJD2E inh 2.82µM (no result: CtBP-E1A blk)
C/C(=N/NC(=O)c1ccc(C(C)(C)C)cc1)c1ccccn1	Six1-Eya2 blk -88.2 (no result: Eya2 inh, Apoferritin bind, GALK inh, JMJD2E inh)
COC(=O)CN1C(=O)N/C(=C/c2ccc(C)o2)C1=O	JMJD2E inh inconclusive
CCN(CC)S(=O)(=O)c1cccc(C(=O)N/N=C/c2ccccn2)c1	Six1-Eya2 blk -72.6, JMJD2E inh inconclusive
Cc1cccc(C(=O)N/N=C/c2ccccn2)c1	none
CCOc1ccc(OCc2ccc(C(=O)N/N=C(\C)c3ccccn3)cc2)cc1	CtBP-E1A blk inconclusive, Apoferritin bind inconclusive, Six1-Eya2 blk inconclusive
COc1cccc(-c2cc(C(=O)Nc3ccc(F)cc3)[nH]n2)c1	none (no result: Eya2 inh, CtBP-E1A blk, GALK inh, Six1-Eya2 blk, JMJD2E inh)
CCOC(=O)c1[nH]c2c(c1Cc1ccccc1)C(=O)CC(c1ccccc1)C2 (stereo not given)	none (no result: Eya2 inh, CtBP-E1A blk, GALK inh, Six1-Eya2 blk, JMJD2E inh)
COc1ccc(CNC(=O)c2cc(-c3cccs3)nc3ccccc23)c(OC)c1	none (no result: Eya2 inh, CtBP-E1A blk, GALK inh, Six1-Eya2 blk, JMJD2E inh)
COc1cc(C(CCN2CCCC2)c2c(OC)cc(OC)c3c2OC(=O)CC3c2ccc(N(C)C)cc2)cc(OC)c1OC (stereo not given)	none (no result: Eya2 inh, CtBP-E1A blk, GALK inh, Six1-Eya2 blk, JMJD2E inh)
O=C(NN=C1CCC(=NNC(=O)c2ccccn2)CC1)c1ccccn1	CtBP-E1A blk -75.1, Six1-Eya2 blk -67.5
COc1ccc(-c2nc(CS(=O)CC(=O)NCc3ccccc3Cl)c(C)o2)cc1OC (stereo not given)	none (no result: Eya2 inh, CtBP-E1A blk, GALK inh, Six1-Eya2 blk, JMJD2E inh)
CCN(CC)S(=O)(=O)c1cccc(C(=O)N/N=C/c2cccc(O)c2O)c1	CtBP-E1A blk -93.2, Six1-Eya2 blk -87.1
O=C(N/N=C/c1ccccn1)c1cccc(S(=O)(=O)Nc2ccccc2Cl)c1	Six1-Eya2 blk -85.5, JMJD2E inh inconclusive
CC1=CC(=O)C(Sc2ccc(C)cc2)=CC1=O	none (no result: Eya2 inh, Apoferritin bind, GALK inh, JMJD2E inh)
COc1ccc(-c2nnc3n2N=C(c2c(OC)cccc2OC)CS3)cc1	none (no result: Eya2 inh, CtBP-E1A blk, GALK inh, Six1-Eya2 blk, JMJD2E inh)
NNc1nccc(Nc2ccccc2C(=O)O)n1	CtBP-E1A blk -66.8, Six1-Eya2 blk -90.5
Cc1ccc(/C=C2/NC(=O)N(Cc3ccccc3)C2=O)o1	JMJD2E inh 11.2µM
Cc1cccc(-c2noc(-c3cc(C(C)C)[nH]n3)n2)c1	Apoferritin bind 15.8µM (no result: Eya2 inh, CtBP-E1A blk, GALK inh, Six1-Eya2 blk, JMJD2E inh)
CCN(CC)S(=O)(=O)c1cccc(C(=O)N/N=C/c2cc(OC)c(O)c(OC)c2)c1	Six1-Eya2 blk inconclusive
COc1ccc(C(=O)N/N=C(\C)c2ccccn2)cc1OC	CtBP-E1A blk -93.2, Six1-Eya2 blk -89.3 (no result: JMJD2E inh)
CSCC[C@H](NC(=O)[C@@H]1CCCN1C(=O)CNC(=O)[C@H](CCCCN)NC(=O)[C@H](Cc1cnc[nH]1)NC(=O)[C@H](CO)NC(=O)[C@H](CC(C)C)NC(=O)[C@H](CCCN=C(N)N)NC(=O)[C@@H]1CCCN1C(=O)[C@H](CCCN=C(N)N)NC(=O)[C@@H]1CCC(=O)N1)C(=O)N1CCC[C@H]1C(=O)N[C@@H](Cc1ccccc1)C(=O)O	none (no result: Eya2 inh, CtBP-E1A blk, GALK inh, Six1-Eya2 blk, JMJD2E inh)
O=C(O)COc1ccccc1/C=N/NC(=O)c1cccc(S(=O)(=O)Nc2cccc(Cl)c2)c1	CtBP-E1A blk -71.1, Six1-Eya2 blk inconclusive
CCOc1ccc(-c2nonc2NC(=O)c2oc3cc(C)c(C)cc3c2C)cc1OCC	none (no result: Eya2 inh, CtBP-E1A blk, GALK inh, Six1-Eya2 blk, JMJD2E inh)
COc1cccc(-c2nc(CS(=O)CC(=O)NCc3ccccc3Cl)c(C)o2)c1 (stereo not given)	Apoferritin bind 28.2µM, JMJD2E inh inconclusive
COc1ccc(/C=C/c2ccccc2)cc1C1C2C=CCCC2(C)C(=O)N1Cc1ccccc1 (stereo not given)	none (no result: Eya2 inh, CtBP-E1A blk, GALK inh, Six1-Eya2 blk, JMJD2E inh)
